Consider 25 compounds from ChEMBL document CHEMBL3988442, “University of Dundee, Small-Polar-MMV Screening Library” (2021).

Out of some 69,000 compounds screened, about 950 (1.4%) showed an effect of 50% or more. What follows is part of a selection rich in strong results, with near analogues and random picks from the rest.

This assay concerns Mycobacterium tuberculosis. Briefly: Cornell M. t heat shock assay. Further: in the data most compounds retested in dose-response had high values. More on the design: dose or concentration left out as unconfirmed. It is filed as functional, organism-based.
With `O=C(NCC1CC1)[C@H]1C[C@@H]2CCN(Cc3ccc4c(c3)OCO4)C[C@@H]2O1.O=C(O)C(F)(F)F`, the “Percent Effect” value was -28.42%.

Take `Cc1ncsc1CN1CCOC(C)(C(=O)N(C)C)C1` (stereo not given): the “Percent Effect” value is given as -16.31%.

Take `COc1cc(CN2CCCC2)ccc1OC12CCCN(CC1)C2` (stereo not given): the “Percent Effect” value turned out to be -26.73%.

For `Cc1noc([C@@H]2C[C@H](NC(=O)Nc3ccccc3)CN2C)n1`, the “Percent Effect” value is -29.39%.

`COc1ncccc1C(=O)N1CC[C@]2(C[C@@H](Oc3cccnc3)CO2)C1.O=C(O)C(F)(F)F.O=C(O)C(F)(F)F`: the “Percent Effect” value turned out to be -28%.

For the compound `Cn1cccc1C(=O)N1CC[C@@H]2[C@@H]1CC(=O)N2CCN1CCOCC1.O=C(O)C(F)(F)F`, the “Percent Effect” value is -25.84%.

With `CCOC(=O)c1c(NC(=O)CN2CCN(C(C)=O)CC2)sc(C)c1C`, the “Percent Effect” value is -7.801%.

With `CCN1CCC(N2CCC(C(=O)N(C)C)CC2)CC1.O=C(O)C(F)(F)F.O=C(O)C(F)(F)F`, the “Percent Effect” value is given as 2.155%.

Regarding `Cc1nn(C)c(Cl)c1C1CCCN1C(=O)c1ccc(C(N)=O)cn1` (stereo not given), the “Percent Effect” value was -15.15%.

Consider `CC(C)CN1CCN(C(=O)CCn2cccn2)CC1`, for which the “Percent Effect” value stood at 37.09%.

`CCOCc1ccc(CNc2cncc(-n3cccn3)n2)cc1`: the “Percent Effect” value is on record as -0.9926%.

For the compound `COCc1nc(N2CC[C@H](N(C)C)C2)c2cnn(C)c2n1`, the “Percent Effect” value is -4.11%.

With `Cn1cnc(S(=O)(=O)N2CCCC2)c1Cl`, the “Percent Effect” value was 74.4%.

In the case of `O=C(O)C(F)(F)F.O=C(c1ccoc1)N1CC[C@@H]2O[C@@H](COCCN3CCCC3)CC[C@@H]21`, the “Percent Effect” value is reported as -1.941%.

With `CC(N)Cc1ccccc1Sc1ccccc1.O=C(O)/C=C\C(=O)O` (stereo not given), the “Percent Effect” value was 31.83%.

Turning to `COCCN(C)c1ccc(NCc2ccsc2)nc1`, the “Percent Effect” value is reported as 90.49%.

Regarding `O=C1CCNc2ccccc2CN1Cc1ccco1`, the “Percent Effect” value is listed as 41.47%.

As for `CCC(CC)C(=O)N1CCOC2(COCCN(CC(=O)NC)C2)C1.O=C(O)C(F)(F)F` (stereo not given), the “Percent Effect” value is listed as -7.076%.

Take `CN(C)Cc1nc(C(=O)N2CCCC(COc3ccc(F)cc3)C2)cs1` (stereo not given): the “Percent Effect” value is on record as -4.47%.

Consider `O=S(=O)(c1ccccc1)N1C(CN2CCOCC2)[C@]2(O)CC[C@H]1CC2` (stereo not given in full), for which the “Percent Effect” value is reported as -28.69%.

As to `O=C(COCCc1ccccc1)N1CCCC(n2cccn2)C1` (stereo not given), the “Percent Effect” value was 11.3%.

With `Cc1ccc(S(=O)(=O)N2CCN(CCCn3ccnc3)CC2)cc1`, the “Percent Effect” value is recorded as 15.57%.

Consider `CCCNC(=O)Cn1c(-n2nc(C)cc2C)nc(CCC)cc1=O`, for which the “Percent Effect” value was 96.63%.

Take `CCOc1ccc(C(=O)CC(SC2CCCCC2)C(=O)O)cc1` (stereo not given): the “Percent Effect” value is on record as 28.66%.

For the compound `O=C(O)C(F)(F)F.O=C1[C@H]2CN(Cc3ccco3)C[C@H]2CN1c1ccsc1`, the “Percent Effect” value turned out to be 26.88%.
